Results on 10 molecules are retold here after PubChem BioAssay (EPA / NIEHS).

The AC50 is the midpoint of the concentration-response curve, whichever way the signal moves.

Where “and” joins values, the source holds several entries; their conditions need not be identical. Identical values can stand only once. Results filed as inconclusive are left out. Calls of active or inactive are those of the source. How the source made its calls, unless noted: active means hit-call score of the fitted dose curve at least 0.9, where 1 is the maximum; inconclusive means response in the unintended direction; inactive means score below 0.9.

The subject of assay [1] is DIO1 (gene 1733). Put plainly: CCTE_GLTED_hDIO1: CCTE's human Deiodinase 1 (DIO1) Inhibition Assay, Great Lakes Toxicology and Ecology Division (GLTED) Lab (AID 2283987).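 Further: isolated human DIO1 enzyme in a cell-free setup rather than cells; enzyme activity read as free iodide liberated from substrate via Sandell-Kolthoff colorimetry.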 The gist of the method:
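Chemicals are tested on human DIO1 without cells for 3 h. Uninhibited enzyme frees iodide, which speeds cerium(IV) reduction by arsenic and is read by spectrophotometry.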

Assay [2] in a line: CCTE_Simmons_MITO_basal_resp_rate: CCTE's HepG2 Seahorse XF Respirometric Screening Assay at Basal Respiratory State, Simmons Lab (AID 2284001; active means hit-call score of the fitted dose curve at least 0.9, where 1 is the maximum; inactive means score below 0.9). Particulars: actives raise or lower the signal. The gist of the method: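 HepG2 cells were given test chemicals at 7 concentrations, 125 nM to 100 uM final, and oxygen consumption rate was read every 6 min (3 min mix, 3 min measure) over 72 min. Basal-phase OCR was fitted bidirectionally against DMSO.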

Assay [3] is described as follows: CCTE_Simmons_MITO_max_resp_rate: CCTE's HepG2 Seahorse XF Respirometric Screening Assay at Maximal Respiratory State [uncoupled], Simmons Lab (AID 2284002; active means hit-call score of the fitted dose curve at least 0.9, where 1 is the maximum; inactive means score below 0.9). Conditions: actives raise or lower the signal. The gist of the method:
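Uncoupled (FCCP) respiration of HepG2 cells served as the endpoint, with measurements at 6-minute intervals across a 72-minute run and compounds dosed at 7 concentrations up to 100 uM final.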

Assay [4] is described as follows: CCTE_Simmons_MITO_inhib_resp_rate: CCTE's HepG2 Seahorse XF Respirometric Screening Assay at Inhibited Respiratory State [full ETC block], Simmons Lab (AID 2284006; active means hit-call score of the fitted dose curve at least 0.9, where 1 is the maximum; inactive means score below 0.9). Particulars: actives raise or lower the signal. The gist of the method: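 Compound injected onto HepG2 cells (125 nM–100 uM final, 7 points); FCCP then rotenone/antimycin A added. Oxygen consumption read every 6 min (3 min mix, 3 min measure) for 72 min. Inhibited-state OCR fitted against DMSO.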

In assay [5] the target is Nucleoli Translocation, AR (gene 367) (UniProt P10275). Nature of the assay: UPITT_HCI_U2OS_AR_TIF2_Nucleoli_Antagonist: University of Pittsburgh U2OS Androgen Receptor-Transcriptional Intermediary Factor 2 (AR-TIF2) Antagonism High Content Imaging Assay for Nucleoli Translocation (AID 2283997). The gist of the method:
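U2OS cells expressing RFP-tagged human AR and GFP-tagged TIF2 were imaged by high-content fluorescence microscopy for red AR signal in the nucleolar region. Compounds were screened at 20 uM final (0.2% DMSO), with activity fitted relative to DHT as baseline.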

Assay [6] addresses Ratio of Nucleoli Translocation and Cytoplasm, AR (gene 367) (UniProt P10275). Nature of the assay: UPITT_HCI_U2OS_AR_TIF2_Nucleoli_Cytoplasm_Ratio_Agonist: University of Pittsburgh U2OS Androgen Receptor-Transcriptional Intermediary Factor 2 (AR-TIF2) Agonism High Content Imaging Assay for Ratio of Nucleoli Translocation and Cytoplasm (AID 2284000).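 Further: hits raise the red nucleolar to cytoplasm ratio above vehicle.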 The gist of the method:
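U2OS cells expressing RFP-tagged human AR and GFP-tagged TIF2 were imaged by high-content fluorescence microscopy. The endpoint is the ratio of nucleolar to cytoplasmic red fluorescence, fitted for gain of signal relative to DMSO. Concentration-response spanned 0.195 to 50 uM final (0.5% DMSO).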

The target of assay [7] is THRA (gene 7067) (UniProt P10827). Put plainly: TOX21_TRA_COA_Agonist_Followup_ratio: Tox21 Thyroid Hormone Receptor alpha Agonism through Coactivator Recruitment Follow-Up Assay, Ratio (AID 2283948; active means hit-call score of the fitted dose curve at least 0.9, where 1 is the maximum; inactive means score below 0.9). The gist of the method: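 Agonist-mode biochemical TR-FRET with TRα LBD and SRC-2 coactivator peptide; activity expressed as percent of T3 response over DMSO baseline.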
Sequence of THRA (gene 7067) (P10827 whole entry, looked up, the tested form may be a part): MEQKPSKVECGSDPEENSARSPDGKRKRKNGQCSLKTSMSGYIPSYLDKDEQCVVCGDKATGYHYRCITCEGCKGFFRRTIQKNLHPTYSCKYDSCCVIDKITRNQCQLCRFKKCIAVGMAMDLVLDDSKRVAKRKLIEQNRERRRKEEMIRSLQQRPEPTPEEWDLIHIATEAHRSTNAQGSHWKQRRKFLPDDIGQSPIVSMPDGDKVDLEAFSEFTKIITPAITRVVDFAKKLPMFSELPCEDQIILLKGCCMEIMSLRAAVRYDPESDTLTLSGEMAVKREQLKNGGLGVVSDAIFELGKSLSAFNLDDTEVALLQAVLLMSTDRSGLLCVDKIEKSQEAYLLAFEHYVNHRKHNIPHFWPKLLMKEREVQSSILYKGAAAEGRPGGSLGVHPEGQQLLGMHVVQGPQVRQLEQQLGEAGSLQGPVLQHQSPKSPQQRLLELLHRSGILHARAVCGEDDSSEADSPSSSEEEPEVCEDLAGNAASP
Assay [8] concerns the target THRB (gene 7068) (UniProt P10828). Nature of the assay: TOX21_TRB_BLA_Agonist_Followup_ratio: Tox21 Thyroid Hormone Receptor beta Agonism Beta-lactamase (BLA) Follow-Up Assay, Ratio (AID 2283954). The gist of the method: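 Human TRβ LBD–GAL4 DBD fusion in GeneBLAzer UAS-bla HEK293T cells; 11 concentrations in triplicate, 18 h at 37°C/5% CO2, T3 as agonist control. CCF4-AM substrate 2 h at room temperature; 460:530 nm ratio fitted for gain of signal versus DMSO.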

Assay [9] is described as follows: TOX21_TRB_BLA_Agonist_Followup_viability: Viability Assessment in the Tox21 Thyroid Hormone Receptor beta Agonism Beta-lactamase (BLA) Follow-Up Assay (AID 2283956). The gist of the method:
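TRb-bla HEK293T cells (GAL4-DBD/human TRb LBD) in 2% charcoal-stripped FBS medium were exposed 18 h at 37C to 11 concentrations in triplicate. CellTiter-Glo ATP luminescence was read after 30 min at room temperature, with bidirectional fitting against DMSO.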

Assay [10] has as its target THRB (gene 7068) (UniProt P10828). Nature of the assay: TOX21_TRB_COA_Agonist_Followup_ratio: Tox21 Thyroid Hormone Receptor beta Agonism through Coactivator Recruitment Follow-Up Assay, Ratio (AID 2283963; active means hit-call score of the fitted dose curve at least 0.9, where 1 is the maximum; inactive means score below 0.9). The gist of the method: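 Cell-free TR-FRET coactivator recruitment: GST-tagged TRβ LBD (5.0 nM) with 0.10% BSA incubated with compound, then fluorescein-SRC-2 peptide (200 nM) and Tb-anti-GST antibody (2 nM) added. 520:495 nm ratio normalized to DMSO (0%) and T3 (100%).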

In assay [11] the target is Retinoic acid receptor RXR-alpha (Homo sapiens) (UniProt P19793). Put plainly: TOX21_TR_RXR_BLA_Agonist_Followup_ratio: Tox21 Thyroid Hormone Receptor beta Retinoid X Receptor alpha (RXRa) Agonism Beta-lactamase (BLA) Follow-Up Assay, Ratio (AID 2283968). The gist of the method:
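HEK293T RXRa-bla, qHTS; cpd 11-pt conc. in triplicate, 16 h 37C/5% CO2; CCF4-AM 2 h RT; ratio 460:530 nm; agonist direction vs DMSO; 9-cis retinoic acid as positive control.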

The nature of assay [12]: TOX21_TR_RXR_BLA_Agonist_Followup_viability: Viability Assessment in the Tox21 Thyroid Hormone Receptor beta Retinoid X Receptor alpha (RXRa) Agonism Beta-lactamase (BLA) Follow-Up Assay (AID 2283970). The gist of the method:
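Cells: HEK293T RXRa-UAS-bla, 2,500/well; medium phenol red-free DMEM + 2% charcoal-stripped FBS; 16h, 37C/5% CO2; qHTS concentration series. Read: CellTiter-Glo luminescence (ATP); bidirectional fit, DMSO = baseline.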

Assay [13] concerns the target Thyroid hormone receptor alpha (Rattus norvegicus) + Thyroid hormone receptor beta (Rattus norvegicus) (UniProt P18113+P63059). Put plainly: TOX21_TR_LUC_GH3_Antagonist_Followup: Tox21 GH3 Thyroid Hormone Receptor Antagonism Luciferase Follow-Up Assay (AID 2283942). The gist of the method:
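Rat pituitary GH3 cells with a TRα/TRβ-driven luciferase reporter, 5 h attachment, then 15 concentrations (92 uM to 5nM final) plus 1.0 nM T3 agonist, 24 h at 37C/5% CO2. ONE-Glo luminescence; signal change fitted against DMSO baseline.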

Assay [14] has as its target THRB (gene 7068) (UniProt P10828). Nature of the assay: TOX21_TRB_BLA_Antagonist_Followup_ratio: Tox21 Thyroid Hormone Receptor beta Antagonism Beta-lactamase (BLA) Follow-Up Assay, Ratio (AID 2283958). The gist of the method: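 HEK293T TRb-bla (GAL4 DBD + hTRβ LBD), 2% cs-FBS phenol red-free DMEM, 5 h attach; cpds 11-pt triplicate, 18 h 37C; CCF4-AM 2 h RT; 460/530 ratio vs DMSO; CellTiter-Glo viability same wells.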

Assay [15] is described as follows: TOX21_TRB_BLA_Antagonist_Followup_viability: Viability Assessment in the Tox21 Thyroid Hormone Receptor beta Antagonism Beta-lactamase (BLA) Follow-Up Assay (AID 2283961). The gist of the method:
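In the same wells as the reporter read, cell health was gauged by CellTiter-Glo ATP luminescence, with signal loss indicating reduced viability. Cells had been exposed to test compounds for 18 h.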

The target in assay [16] is THRB (gene 7068) (UniProt P10828). Nature of the assay: TOX21_TRB_COA_Antagonist_Followup_ratio: Tox21 Thyroid Hormone Receptor beta Antagonism through Coactivator Recruitment Follow-Up Assay, Ratio (AID 2283967). The gist of the method:
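Cell-free TR-FRET coactivator recruitment with GST-tagged TRβ LBD (5.0 nM) and fluorescein-labeled SRC-2 peptide (200 nM) detected by terbium anti-GST antibody (2 nM). The 520:495 nm emission ratio was normalized to DMSO (0%) and T3 (100%).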

Assay [17] deals with Retinoic acid receptor RXR-alpha (Homo sapiens) (UniProt P19793). Nature of the assay: TOX21_TR_RXR_BLA_Antagonist_Followup_ratio: Tox21 Thyroid Hormone Receptor beta Retinoid X Receptor alpha (RXRa) Antagonism Beta-lactamase (BLA) Follow-Up Assay, Ratio (AID 2283972). The gist of the method: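 Compounds were tested in triplicate at 11 concentrations on RXRa-bla HEK293T cells for 16 h. Substrate cleavage ratio, normalized to DMSO, gave the endpoint.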
Sequence of Retinoic acid receptor RXR-alpha (Homo sapiens) (P19793 whole entry, looked up): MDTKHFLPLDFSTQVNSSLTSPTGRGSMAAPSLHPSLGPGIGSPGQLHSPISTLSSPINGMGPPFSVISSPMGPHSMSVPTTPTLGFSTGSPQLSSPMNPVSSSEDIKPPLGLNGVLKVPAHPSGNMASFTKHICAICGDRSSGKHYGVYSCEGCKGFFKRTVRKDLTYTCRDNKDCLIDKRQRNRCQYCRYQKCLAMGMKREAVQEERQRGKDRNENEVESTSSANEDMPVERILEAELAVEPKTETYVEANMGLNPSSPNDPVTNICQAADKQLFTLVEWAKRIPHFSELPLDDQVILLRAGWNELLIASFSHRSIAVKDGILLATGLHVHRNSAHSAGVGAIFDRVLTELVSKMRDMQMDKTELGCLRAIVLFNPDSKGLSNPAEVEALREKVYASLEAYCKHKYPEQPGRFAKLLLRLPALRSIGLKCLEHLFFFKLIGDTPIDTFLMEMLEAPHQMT

Assay [18] in a line: TOX21_TR_RXR_BLA_Antagonist_Followup_viability: Viability Assessment in the Tox21 Thyroid Hormone Receptor beta Retinoid X Receptor alpha (RXRa) Antagonism Beta-lactamase (BLA) Follow-Up Assay (AID 2283979). The gist of the method: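 RXRa-UAS-bla HEK293T cells seeded 2,500/well in phenol red-free DMEM with 2% charcoal-stripped FBS, attached 5 h, then exposed to compounds at 11 concentrations in triplicate for 16 h at 37C/5% CO2. Viability read by CellTiter-Glo ATP luminescence; bidirectional fit versus DMSO.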

Assay [19] in a line: TOX21_PR_LUC_Followup_Antagonist_viability: Viability Assessment in the Tox21 HEK293 Progesterone Receptor (PR) Antagonism Luciferase Follow-Up Assay (AID 2283940). The gist of the method:
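Multiplexed viability counter-screen: after 5 days in charcoal-stripped-FBS medium, HEK293-PR-A-luc cells are plated, pinned with DMSO-dissolved compounds for 16 h at 37C, and ATP content is quantified luminescently via CellTiter-Glo.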

A short description of assay [20]: TOX21_PR_LUC_Followup_Agonist_viability: Viability Assessment in the Tox21 HEK293 Progesterone Receptor (PR) Agonism Luciferase Follow-Up Assay (AID 2283941).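 Further: loss of signal means cytotoxicity so actives lower viability.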 The gist of the method: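 Cells were kept 5 days in charcoal-stripped serum medium before plating HEK293-PR-A-luc at 3,000 cells/well. After 5 h they received DMSO-dissolved compound and incubated 16 h at 37C. Viability was taken from CellTiter-Glo ATP luminescence.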

Sequence of Nucleoli Translocation, AR (gene 367) (P10275 whole entry, looked up): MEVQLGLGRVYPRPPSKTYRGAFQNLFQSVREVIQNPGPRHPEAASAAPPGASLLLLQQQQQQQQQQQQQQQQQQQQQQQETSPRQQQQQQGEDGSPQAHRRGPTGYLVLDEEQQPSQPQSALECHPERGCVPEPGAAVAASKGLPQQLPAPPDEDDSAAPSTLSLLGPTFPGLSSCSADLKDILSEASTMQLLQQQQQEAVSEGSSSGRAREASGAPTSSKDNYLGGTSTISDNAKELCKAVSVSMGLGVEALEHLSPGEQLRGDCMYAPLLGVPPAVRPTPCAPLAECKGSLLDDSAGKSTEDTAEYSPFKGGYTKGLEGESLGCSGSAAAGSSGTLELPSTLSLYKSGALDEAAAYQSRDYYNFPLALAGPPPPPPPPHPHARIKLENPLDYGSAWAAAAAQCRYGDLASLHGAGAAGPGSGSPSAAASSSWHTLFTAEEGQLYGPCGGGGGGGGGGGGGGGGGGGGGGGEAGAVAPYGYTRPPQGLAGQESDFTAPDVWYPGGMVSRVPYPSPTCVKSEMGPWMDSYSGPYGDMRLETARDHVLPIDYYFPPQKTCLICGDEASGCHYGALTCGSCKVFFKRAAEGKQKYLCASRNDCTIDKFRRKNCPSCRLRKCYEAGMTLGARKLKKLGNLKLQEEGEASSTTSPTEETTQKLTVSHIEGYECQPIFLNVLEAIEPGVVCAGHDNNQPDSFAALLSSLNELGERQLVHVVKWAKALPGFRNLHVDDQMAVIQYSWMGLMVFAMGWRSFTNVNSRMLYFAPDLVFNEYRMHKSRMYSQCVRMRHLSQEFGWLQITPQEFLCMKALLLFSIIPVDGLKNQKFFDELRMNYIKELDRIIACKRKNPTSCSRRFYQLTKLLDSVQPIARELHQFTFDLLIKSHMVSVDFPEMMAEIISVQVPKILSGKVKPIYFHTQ
Sequence of Ratio of Nucleoli Translocation and Cytoplasm, AR (gene 367) (P10275 whole entry, looked up): as above
Sequence of THRB (gene 7068) (P10828 whole entry, looked up, the tested form may be a part): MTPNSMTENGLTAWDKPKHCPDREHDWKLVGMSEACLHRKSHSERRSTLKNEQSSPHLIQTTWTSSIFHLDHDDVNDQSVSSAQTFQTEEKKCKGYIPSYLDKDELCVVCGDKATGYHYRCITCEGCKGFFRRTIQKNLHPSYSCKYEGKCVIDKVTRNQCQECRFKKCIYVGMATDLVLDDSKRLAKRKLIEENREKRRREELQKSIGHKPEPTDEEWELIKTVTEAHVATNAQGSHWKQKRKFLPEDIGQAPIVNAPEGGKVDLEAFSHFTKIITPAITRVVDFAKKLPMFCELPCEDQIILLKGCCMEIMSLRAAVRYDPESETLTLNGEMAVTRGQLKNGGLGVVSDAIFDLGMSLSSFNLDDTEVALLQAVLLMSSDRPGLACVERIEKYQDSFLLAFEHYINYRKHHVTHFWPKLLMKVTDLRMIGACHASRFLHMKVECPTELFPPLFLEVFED

For `O=c1ssc(Cl)c1Cl`, the AC50 in assay [1] was 0.149 µM (active).

Turning to `CCOP(=S)(OCC)SCSCC`, the outcome in assay [2] and in assay [4] was inactive. For the same molecule, the AC50 in assay [3] was 50 µM (active).

As to `c1cc2c3c(cccc3c1)CC2`, the outcome in assay [5] and in assay [6] was inactive.

As to `CC1(C)CN=C(NN=C(/C=C/c2ccc(C(F)(F)F)cc2)/C=C/c2ccc(C(F)(F)F)cc2)NC1`, in [5], the half-maximal activity concentration (AC50) was 9.92 µM (active). Moreover, in [6], the outcome was inactive.

For the molecule `CCN(CC)c1ccccc1`, the molecule was called inactive in assay [5] and in assay [6].

For `CCC1(c2ccccc2)C(=O)N=C(O)NC1=O` (centres undefined), the result in assay [7], in [8], in [9], in assay [10], in [11] and in assay [12] was inactive.

Take `CO/N=C(/C(=O)OC)c1ccccc1COc1ccccc1C`: the values for the half-maximal activity concentration (AC50) in [13] and in assay [14] were 9.33 µM (active) and 23.1 µM (active), respectively. The call in assay [15], in assay [16], in [17], in assay [18], in assay [5] and in assay [6] was inactive.

As for `ClC(Cl)=C(c1ccc(Cl)cc1)c1ccccc1Cl`, in assay [5], the AC50 is 50 µM (active) and 9.92 µM (active). For the same molecule, the result in [6] was inactive.

For `O=C(O)C(Cl)Cl`, the outcome in assay [7], in assay [8], in assay [9], in [10], in assay [11] and in assay [12] was inactive.

Consider `O=S1(=O)OCC2C(CO1)C1(Cl)C(Cl)=C(Cl)C2(Cl)C1(Cl)Cl` (centres undefined), for which the molecule was called inactive in assay [19] and in [20].
